The supplement of paper PMC11732987, “Enantioselective OTUD7B fragment discovery through chemoproteomics screening and high-throughput optimisation” (Communications Chemistry, 2025)

How the values were obtained:
Assay in all cases: log2 ratio of Biotin-Ahx-Ub-VS probe labelling (fragment/DMSO); higher = less target engagement (more negative = stronger competition), active = hit call of the paper (q ≤ 0.05, log2 ratio ≤ -1)
Details in all cases: compound concentration: 200 uM; treatment time: 3 h
[1] = target: T1, USP42 (UniProt Q9H9J4)
T1 sequence (whole entry): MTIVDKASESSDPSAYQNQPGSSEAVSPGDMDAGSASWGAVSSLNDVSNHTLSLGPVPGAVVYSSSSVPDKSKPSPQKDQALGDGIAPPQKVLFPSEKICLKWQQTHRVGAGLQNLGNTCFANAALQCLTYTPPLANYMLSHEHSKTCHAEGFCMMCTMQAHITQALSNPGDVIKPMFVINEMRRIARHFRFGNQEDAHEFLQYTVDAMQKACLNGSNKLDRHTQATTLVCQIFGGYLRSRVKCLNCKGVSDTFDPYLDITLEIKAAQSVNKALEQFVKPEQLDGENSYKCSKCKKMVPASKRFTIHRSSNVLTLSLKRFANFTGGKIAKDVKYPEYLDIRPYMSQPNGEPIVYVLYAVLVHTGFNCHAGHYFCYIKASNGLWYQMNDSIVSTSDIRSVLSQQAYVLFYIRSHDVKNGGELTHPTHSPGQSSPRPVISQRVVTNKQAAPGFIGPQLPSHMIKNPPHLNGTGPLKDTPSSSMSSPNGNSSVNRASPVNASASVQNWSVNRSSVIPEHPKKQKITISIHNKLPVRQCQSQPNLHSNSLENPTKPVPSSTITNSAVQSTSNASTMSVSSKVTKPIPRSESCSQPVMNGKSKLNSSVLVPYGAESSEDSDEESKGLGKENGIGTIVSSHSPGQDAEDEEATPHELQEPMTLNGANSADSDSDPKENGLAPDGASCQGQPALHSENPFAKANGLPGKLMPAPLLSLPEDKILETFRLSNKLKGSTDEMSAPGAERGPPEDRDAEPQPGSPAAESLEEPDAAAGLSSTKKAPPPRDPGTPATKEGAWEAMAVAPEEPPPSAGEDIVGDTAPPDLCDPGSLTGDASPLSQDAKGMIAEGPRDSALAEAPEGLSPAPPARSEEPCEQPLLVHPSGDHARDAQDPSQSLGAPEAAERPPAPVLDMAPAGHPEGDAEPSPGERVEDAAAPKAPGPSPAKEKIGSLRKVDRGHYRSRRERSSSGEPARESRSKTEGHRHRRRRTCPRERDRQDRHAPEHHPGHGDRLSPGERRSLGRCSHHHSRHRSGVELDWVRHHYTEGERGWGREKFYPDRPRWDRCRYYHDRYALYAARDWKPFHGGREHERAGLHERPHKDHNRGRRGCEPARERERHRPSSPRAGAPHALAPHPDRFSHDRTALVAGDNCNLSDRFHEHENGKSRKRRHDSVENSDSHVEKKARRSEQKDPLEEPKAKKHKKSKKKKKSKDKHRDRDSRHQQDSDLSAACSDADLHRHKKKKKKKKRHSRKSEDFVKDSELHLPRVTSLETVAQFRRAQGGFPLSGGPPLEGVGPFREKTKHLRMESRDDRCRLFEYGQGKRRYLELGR
In short: (§1)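 HEK293T lysate (495 µg per sample, in Tris/CHAPS/IGEPAL buffer with protease inhibitors) was treated in triplicate with fragment at 200 µM or with DMSO for 3 h. It was then treated with Biotin-Ahx-Ub-VS (0.5 µM final) for 1 h. Labelled DUBs were NeutrAvidin-enriched, digested with LysC and trypsin, and run by diaPASEF LC-MS/MS. Spectronaut label-free quantities were global-median-normalised. Values are average log2 ratios fragment/DMSO by unpaired t-test, using proteins with ≥2 unique peptides.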

[2] = target: USP46 (UniProt P62068)
USP46, sequence (P62068 whole entry): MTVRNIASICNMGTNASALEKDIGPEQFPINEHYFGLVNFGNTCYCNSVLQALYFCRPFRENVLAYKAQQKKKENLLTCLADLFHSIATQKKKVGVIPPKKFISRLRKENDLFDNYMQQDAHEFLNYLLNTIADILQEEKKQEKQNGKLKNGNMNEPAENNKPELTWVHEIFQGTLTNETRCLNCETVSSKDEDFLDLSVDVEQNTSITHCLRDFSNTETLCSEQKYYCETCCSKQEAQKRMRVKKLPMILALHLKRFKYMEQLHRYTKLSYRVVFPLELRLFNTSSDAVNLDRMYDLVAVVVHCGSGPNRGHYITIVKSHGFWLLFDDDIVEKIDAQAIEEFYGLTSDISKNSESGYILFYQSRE
In short: as §1

[3] = target: T2, USP47 (UniProt Q96K76)
T2 sequence (whole entry): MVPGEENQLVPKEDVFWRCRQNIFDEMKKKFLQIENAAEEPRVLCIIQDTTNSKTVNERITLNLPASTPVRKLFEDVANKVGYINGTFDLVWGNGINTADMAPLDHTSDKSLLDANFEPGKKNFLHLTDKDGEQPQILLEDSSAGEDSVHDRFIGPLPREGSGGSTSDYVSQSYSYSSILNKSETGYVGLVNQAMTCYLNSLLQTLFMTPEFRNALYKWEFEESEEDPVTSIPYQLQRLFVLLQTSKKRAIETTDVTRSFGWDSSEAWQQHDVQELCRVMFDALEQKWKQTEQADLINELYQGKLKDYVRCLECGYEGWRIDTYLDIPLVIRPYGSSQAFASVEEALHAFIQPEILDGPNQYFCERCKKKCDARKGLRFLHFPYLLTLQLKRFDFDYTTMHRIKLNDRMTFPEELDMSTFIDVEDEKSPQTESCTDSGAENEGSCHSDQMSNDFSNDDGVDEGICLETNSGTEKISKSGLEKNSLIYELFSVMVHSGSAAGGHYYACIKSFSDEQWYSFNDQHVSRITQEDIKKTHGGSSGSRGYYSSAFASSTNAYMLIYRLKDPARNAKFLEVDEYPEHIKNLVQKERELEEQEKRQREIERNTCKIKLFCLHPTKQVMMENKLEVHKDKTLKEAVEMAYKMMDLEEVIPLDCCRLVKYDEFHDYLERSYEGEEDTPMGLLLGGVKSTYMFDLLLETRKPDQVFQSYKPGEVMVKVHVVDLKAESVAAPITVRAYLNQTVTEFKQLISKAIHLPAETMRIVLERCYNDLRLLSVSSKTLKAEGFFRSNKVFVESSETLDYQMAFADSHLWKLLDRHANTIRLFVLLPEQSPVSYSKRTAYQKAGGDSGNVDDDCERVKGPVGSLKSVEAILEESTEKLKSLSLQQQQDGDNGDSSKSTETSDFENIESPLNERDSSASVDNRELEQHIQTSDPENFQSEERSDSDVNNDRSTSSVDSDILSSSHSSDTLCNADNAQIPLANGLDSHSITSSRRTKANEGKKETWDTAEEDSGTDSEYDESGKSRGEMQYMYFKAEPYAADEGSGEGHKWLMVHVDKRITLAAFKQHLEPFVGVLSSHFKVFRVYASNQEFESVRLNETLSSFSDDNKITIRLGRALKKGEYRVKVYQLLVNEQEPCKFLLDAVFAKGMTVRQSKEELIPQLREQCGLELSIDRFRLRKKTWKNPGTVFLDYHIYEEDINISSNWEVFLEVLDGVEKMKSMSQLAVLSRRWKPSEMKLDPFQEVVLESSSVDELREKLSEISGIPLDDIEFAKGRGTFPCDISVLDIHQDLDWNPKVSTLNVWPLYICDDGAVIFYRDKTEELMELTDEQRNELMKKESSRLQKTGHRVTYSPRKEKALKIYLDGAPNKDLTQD
In short: as §1

[4] = target: T3, USP48 (UniProt Q86UV5)
T3 sequence (whole entry): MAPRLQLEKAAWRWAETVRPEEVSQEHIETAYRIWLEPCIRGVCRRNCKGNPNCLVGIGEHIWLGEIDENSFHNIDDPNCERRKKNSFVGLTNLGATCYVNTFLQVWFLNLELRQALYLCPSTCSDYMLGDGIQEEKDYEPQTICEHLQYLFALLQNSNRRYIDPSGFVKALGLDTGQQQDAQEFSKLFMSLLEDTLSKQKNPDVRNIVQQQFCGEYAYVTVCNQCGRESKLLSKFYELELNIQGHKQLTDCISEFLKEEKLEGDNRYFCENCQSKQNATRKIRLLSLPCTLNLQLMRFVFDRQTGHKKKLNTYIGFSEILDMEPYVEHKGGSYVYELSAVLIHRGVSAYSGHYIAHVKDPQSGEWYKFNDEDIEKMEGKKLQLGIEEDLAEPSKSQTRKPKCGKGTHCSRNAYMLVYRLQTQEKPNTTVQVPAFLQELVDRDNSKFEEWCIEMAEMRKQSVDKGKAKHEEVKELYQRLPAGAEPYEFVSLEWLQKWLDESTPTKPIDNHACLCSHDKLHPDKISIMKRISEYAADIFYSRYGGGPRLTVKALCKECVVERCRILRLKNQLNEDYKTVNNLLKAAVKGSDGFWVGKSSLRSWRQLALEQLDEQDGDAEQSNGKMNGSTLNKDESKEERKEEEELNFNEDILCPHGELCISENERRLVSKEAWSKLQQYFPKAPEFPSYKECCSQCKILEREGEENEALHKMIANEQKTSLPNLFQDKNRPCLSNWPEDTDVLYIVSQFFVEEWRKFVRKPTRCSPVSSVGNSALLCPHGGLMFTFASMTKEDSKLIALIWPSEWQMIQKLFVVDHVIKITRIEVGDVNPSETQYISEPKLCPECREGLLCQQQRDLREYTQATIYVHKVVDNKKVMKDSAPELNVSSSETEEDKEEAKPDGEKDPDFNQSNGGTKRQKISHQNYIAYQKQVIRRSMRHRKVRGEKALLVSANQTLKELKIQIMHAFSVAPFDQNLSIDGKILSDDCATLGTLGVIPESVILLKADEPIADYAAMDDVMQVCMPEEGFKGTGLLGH
In short: as §1

[5] = target: T4, USP5 (UniProt P45974)
T4 sequence (whole entry): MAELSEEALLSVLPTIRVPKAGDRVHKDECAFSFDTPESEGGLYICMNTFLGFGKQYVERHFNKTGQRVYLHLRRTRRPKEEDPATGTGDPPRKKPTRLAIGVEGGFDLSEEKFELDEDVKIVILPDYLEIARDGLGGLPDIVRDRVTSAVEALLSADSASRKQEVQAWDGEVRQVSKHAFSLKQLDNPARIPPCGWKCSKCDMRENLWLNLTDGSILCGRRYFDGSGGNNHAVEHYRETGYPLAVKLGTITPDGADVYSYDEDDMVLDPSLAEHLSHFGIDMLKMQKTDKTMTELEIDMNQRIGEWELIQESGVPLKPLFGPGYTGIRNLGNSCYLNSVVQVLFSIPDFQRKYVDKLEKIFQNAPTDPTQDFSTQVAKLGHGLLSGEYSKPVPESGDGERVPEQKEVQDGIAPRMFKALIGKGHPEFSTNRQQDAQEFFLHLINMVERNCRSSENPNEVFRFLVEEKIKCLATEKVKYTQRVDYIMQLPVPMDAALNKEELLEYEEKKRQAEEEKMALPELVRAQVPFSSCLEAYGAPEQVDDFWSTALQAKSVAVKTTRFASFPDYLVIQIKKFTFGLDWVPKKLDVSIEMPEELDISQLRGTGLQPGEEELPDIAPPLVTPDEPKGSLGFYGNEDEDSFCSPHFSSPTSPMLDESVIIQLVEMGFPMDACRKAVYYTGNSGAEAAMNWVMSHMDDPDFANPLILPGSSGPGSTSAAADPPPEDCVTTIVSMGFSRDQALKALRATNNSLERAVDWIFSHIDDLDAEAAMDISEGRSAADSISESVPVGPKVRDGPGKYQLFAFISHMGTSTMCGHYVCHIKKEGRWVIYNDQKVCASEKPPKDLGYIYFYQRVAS
In short: as §1

[6] = target: USP54 (UniProt Q70EL1)
USP54, sequence (Q70EL1 whole entry): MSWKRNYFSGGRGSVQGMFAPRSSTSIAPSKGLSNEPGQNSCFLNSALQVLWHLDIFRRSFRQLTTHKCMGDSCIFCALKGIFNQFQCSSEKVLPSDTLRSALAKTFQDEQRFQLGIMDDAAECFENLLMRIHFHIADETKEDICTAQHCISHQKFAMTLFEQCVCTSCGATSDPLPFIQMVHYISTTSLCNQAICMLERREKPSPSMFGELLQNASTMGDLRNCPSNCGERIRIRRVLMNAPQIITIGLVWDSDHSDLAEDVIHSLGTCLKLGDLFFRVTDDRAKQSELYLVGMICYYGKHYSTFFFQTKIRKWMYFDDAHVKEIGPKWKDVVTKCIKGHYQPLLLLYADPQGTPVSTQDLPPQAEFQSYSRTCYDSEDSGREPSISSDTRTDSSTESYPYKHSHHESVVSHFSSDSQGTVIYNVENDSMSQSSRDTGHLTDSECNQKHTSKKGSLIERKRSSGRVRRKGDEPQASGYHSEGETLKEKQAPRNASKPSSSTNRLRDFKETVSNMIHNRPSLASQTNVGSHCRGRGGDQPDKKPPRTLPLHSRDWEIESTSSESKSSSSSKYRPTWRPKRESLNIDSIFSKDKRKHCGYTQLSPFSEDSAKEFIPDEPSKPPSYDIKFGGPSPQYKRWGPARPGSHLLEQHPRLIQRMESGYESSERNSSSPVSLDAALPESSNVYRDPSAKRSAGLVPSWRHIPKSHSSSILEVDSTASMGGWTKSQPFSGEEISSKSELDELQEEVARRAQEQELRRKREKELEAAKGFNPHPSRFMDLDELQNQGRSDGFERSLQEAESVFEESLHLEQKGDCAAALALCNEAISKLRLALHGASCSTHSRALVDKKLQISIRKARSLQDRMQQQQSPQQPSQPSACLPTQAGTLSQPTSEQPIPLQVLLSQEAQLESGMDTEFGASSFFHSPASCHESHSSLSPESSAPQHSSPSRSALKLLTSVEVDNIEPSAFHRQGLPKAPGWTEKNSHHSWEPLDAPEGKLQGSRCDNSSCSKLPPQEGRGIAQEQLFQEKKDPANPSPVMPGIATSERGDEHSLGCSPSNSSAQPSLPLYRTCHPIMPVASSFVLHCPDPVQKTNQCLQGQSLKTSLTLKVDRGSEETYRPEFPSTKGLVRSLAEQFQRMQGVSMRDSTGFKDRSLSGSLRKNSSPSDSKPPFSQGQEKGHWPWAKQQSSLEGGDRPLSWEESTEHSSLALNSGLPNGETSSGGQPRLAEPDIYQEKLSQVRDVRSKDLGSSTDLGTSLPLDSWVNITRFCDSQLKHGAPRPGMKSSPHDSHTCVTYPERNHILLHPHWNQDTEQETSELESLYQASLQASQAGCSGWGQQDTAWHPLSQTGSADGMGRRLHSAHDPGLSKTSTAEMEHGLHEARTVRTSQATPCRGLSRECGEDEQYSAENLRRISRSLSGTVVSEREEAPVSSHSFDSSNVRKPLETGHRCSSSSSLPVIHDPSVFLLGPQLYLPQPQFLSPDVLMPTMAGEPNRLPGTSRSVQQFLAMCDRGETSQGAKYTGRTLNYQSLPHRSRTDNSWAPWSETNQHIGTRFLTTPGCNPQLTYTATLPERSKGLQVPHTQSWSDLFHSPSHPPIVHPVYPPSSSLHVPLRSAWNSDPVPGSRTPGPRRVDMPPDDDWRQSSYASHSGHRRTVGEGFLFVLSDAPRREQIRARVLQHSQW
In short: as §1

[7] = target: USP7 (UniProt Q93009)
USP7, sequence (Q93009 whole entry, looked up): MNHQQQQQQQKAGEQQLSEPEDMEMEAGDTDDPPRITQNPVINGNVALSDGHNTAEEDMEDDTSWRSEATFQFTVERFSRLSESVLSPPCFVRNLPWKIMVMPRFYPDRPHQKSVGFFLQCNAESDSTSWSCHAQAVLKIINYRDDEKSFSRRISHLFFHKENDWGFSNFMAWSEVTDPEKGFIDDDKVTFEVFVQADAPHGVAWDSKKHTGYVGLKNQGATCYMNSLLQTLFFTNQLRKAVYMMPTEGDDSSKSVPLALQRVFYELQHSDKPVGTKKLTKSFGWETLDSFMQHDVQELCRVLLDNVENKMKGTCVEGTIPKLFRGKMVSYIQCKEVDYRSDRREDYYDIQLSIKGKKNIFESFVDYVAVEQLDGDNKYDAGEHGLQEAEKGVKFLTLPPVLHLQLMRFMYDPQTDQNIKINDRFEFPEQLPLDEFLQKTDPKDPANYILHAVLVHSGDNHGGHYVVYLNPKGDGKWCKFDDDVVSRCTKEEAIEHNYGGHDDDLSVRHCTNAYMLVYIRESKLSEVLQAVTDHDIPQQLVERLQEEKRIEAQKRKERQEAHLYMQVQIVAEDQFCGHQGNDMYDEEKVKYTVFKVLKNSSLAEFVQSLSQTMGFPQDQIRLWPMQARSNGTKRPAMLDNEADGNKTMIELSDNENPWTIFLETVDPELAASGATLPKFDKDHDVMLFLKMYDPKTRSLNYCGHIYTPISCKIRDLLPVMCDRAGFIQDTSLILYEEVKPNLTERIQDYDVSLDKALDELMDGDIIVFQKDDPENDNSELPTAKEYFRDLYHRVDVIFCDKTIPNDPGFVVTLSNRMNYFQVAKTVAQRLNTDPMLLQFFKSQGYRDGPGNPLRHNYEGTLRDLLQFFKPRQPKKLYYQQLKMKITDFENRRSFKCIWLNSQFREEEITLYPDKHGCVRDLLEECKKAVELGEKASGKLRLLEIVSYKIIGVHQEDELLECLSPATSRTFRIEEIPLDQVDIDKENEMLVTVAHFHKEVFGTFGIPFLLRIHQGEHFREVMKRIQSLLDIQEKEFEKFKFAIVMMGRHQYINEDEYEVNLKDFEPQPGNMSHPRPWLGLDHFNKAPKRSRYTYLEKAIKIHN
In short: as §1

[8] = target: T5, USP8 (UniProt P40818)
T5 sequence (whole entry): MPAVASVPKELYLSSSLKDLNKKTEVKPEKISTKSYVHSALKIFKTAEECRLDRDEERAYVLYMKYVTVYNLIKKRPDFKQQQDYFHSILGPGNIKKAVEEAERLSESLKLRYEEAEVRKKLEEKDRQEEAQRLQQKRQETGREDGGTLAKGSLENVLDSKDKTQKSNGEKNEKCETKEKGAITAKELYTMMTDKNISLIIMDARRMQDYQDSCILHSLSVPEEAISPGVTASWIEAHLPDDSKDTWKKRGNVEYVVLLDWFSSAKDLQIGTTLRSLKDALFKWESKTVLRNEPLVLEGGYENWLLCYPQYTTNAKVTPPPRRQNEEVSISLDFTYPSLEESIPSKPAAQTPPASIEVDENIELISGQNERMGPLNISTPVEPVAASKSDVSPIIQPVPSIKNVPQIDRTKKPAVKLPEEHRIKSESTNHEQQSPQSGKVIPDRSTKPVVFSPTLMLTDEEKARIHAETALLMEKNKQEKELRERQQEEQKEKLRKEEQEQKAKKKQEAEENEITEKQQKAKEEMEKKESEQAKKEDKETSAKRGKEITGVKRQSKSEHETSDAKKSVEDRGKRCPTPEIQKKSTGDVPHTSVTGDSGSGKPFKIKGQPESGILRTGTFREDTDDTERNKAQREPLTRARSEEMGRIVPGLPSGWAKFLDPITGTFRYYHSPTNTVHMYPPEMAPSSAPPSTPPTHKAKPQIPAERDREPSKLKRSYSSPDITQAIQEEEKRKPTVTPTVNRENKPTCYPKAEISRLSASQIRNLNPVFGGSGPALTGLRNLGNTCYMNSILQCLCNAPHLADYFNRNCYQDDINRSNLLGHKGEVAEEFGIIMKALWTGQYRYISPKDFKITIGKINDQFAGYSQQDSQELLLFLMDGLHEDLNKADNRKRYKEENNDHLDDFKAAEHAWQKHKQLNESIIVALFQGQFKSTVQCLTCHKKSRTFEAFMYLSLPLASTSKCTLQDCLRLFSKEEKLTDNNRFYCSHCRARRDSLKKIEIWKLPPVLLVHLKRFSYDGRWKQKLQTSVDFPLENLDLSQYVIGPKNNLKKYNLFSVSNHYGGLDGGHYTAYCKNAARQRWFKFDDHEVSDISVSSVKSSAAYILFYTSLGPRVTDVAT
In short: as §1

Measured: log2 ratio of Biotin-Ahx-Ub-VS probe labelling

O=C(CCl)NC1CCC2(CC1)OCCO2
inactive: [1] -0.0532 | [2] -0.121 | [3] 0.154 | [4] -0.263 | [5] -0.0178 | [6] 0.457 | [7] -0.157 | [8] -0.255
